An excerpt weighted towards active compounds, which were near 8% of everything screened.
HCV inh: qHTS Assay for Inhibitors of Hepatitis C Virus (HCV); Huh7.5.1 HCVcc-Cre infection, luciferase reporter, 44 h; Potency, µM (doses to about 41.8 µM), for the others: at the highest dose activity change, negative = inhibition, most hits filed as inhibitors; 340,000 compounds, 3.4% hits; active = well fitted inhibition curve with a large enough effect; inconclusive = small, poorly fitted or top-dose-only effect, or another doubt; inactive = no such curve, though single readings can be large or run the other way; also: potency is read from the fitted curve at half-maximal effect; % is scaled to controls: 0 for no effect and ±100 for the full control effect
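Reporter virus HCVcc-Cre (~0.5 moi) infects cells exposed to compound; seeding density 1,000 cells/well with 4 h settling beforehand. Luminescence, 15 sec read, taken 44 h post-infection following a 15 min RT substrate incubation.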
FMDV inh: High Throughput Screening for Foot and Mouth Disease Virus Antivirals | AID 1159524, 2015 | Potency, µM (titrated, usually from 57.9 µM), for inactives: top-dose activity change, negative = inhibition, most hits filed as inhibitors | FMDV antiviral cell-based qHTS | 410,000 compounds, 1.2% hits; calls by dose curve; tested in HEK293T cells; also: read-out not given here; potency is read from the fitted curve at half-maximal effect; % is scaled to controls: 0 for no effect and ±100 for the full control effect; nearly all actives have a fitted effect of over 45% in size
HCMV inh: qHTS Assay for inhibitors of the human cytomegalovirus (HCMV) | AID 1259415, 2018 | activity change, negative = inhibition, % at 57.5 µM | 410,000 compounds, 4.5% hits | HFF cells, HCMV-luciferase reporter, 72 h; stronger effect = lower value; in the data active = activity change below about -60%; inconclusive = no clear call, values can overlap the other calls; inactive = above about -39%; also: % is scaled to controls: 0 for no effect and ±100 for the full control effect
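Human foreskin fibroblasts infected with luciferase-reporter HCMV at MOI 1 PFU/cell, compounds at two doses. Luciferase measured 72 h post infection; normalized to buffer-only basal and Salinomycin (10uM) controls.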
Lassa entry inh: qHTS for Inhibitors of binding or entry into cells for Lassa Virus | Lassa virus pseudotype entry inhibition, cell reporter | Potency, µM (series often up to 37.9 µM), for inactives: at the highest dose activity change, negative = inhibition, hits mostly inhibitors | 300,000 compounds, 1.2% hits; calls by dose curve; tested in HEK293 cells; also: potency is read from the fitted curve at half-maximal effect; % is scaled to controls: 0 for no effect and ±100 for the full control effect; nearly all actives have a fitted effect of over 50% in size
Marburg entry inh: qHTS for inhibitors of binding or entry into cells for Marburg Virus; Potency, µM (doses to about 37.8 µM), without a hit: at the top dose activity change, negative = inhibition, actives largely listed as inhibitors; AID 540276, 2011; Marburg virus pseudotyped entry inhibition, cell reporter; 300,000 compounds, 1.8% hits; calls by dose curve; tested in HEK293 cells; also: potency is read from the fitted curve at half-maximal effect; % is scaled to controls: 0 for no effect and ±100 for the full control effect
SARS PLpro yeast: qHTS of Yeast-based Assay for SARS-CoV PLP; S. cerevisiae expressing SARS-CoV PLpro, growth rescue; Potency, µM (top dose mostly 32.9 µM), inactives show at the highest dose activity, positive = growth rescue, actives largely listed as activators; 330,000 compounds, 0.19% hits; AID 485353, 2010; calls by dose curve; also: potency is read from the fitted curve at half-maximal effect; 0% is about no effect; nearly all actives have a fitted effect of over 55% in size
Numbers without * were called inactive; [ ] = remark or other dose.

O=C(N/N=C/c1c(O)n(CCc2ccc(F)cc2)c(=O)[nH]c1=O)c1ccccc1 was read as HCV inh 3.5%, FMDV inh 4.9%, HCMV inh 19.2 and SARS PLpro yeast 2.0%.
`O=C(/C=C/Nc1ccc(F)cc1F)c1cccs1` gave HCV inh -0.1%, FMDV inh 20µM*, HCMV inh 49.2, Lassa entry inh 1.41µM*, Marburg entry inh inconclusive and SARS PLpro yeast 12.8%.
`O=C(CN1CCN(C(C(=O)Nc2cc(C(F)(F)F)ccc2Cl)c2ccccc2)CC1)NC1CC1` (stereo not drawn) gave HCV inh inconclusive, FMDV inh 39.8µM* and HCMV inh -22.0.
`CC1CCN(S(=O)(=O)c2ccc3c(ccc(=O)n3CC(=O)NCc3ccccc3Cl)c2)CC1` gave FMDV inh 5.3%, HCMV inh 29.7 and Lassa entry inh -11.7%[46.1 µM].
CCc1ccc(/C=N/NC(=O)c2ccccn2)cc1 was read as HCV inh -17.9%, FMDV inh 12.6µM*, HCMV inh -2.2, Lassa entry inh 1.41µM*, Marburg entry inh inconclusive and SARS PLpro yeast -3.5%.
`CCCCCCCC(=O)C(C)C(=O)N(C)[C@H](Cc1ccc(OC)cc1)C(=O)N(C)[C@H](C(N)=O)C(C)C` (stereo partly drawn) gave HCV inh 0.562µM*, FMDV inh 0.0%, HCMV inh 15.2 and SARS PLpro yeast 18.1%.
`Cc1c(NC(=O)OCCSc2nc(N(C)C)nc(N(C)C)n2)sc(=S)n1C` gave HCV inh 14.1µM*, HCMV inh inconclusive, Lassa entry inh -13.2% and Marburg entry inh -15.5%.
COc1ccc(Cl)cc1Nc1nc(-c2sc(NC(=O)CC(C)C)nc2C)cs1 was read as HCV inh 11.2µM*, FMDV inh -29.4%, HCMV inh -2.1 and SARS PLpro yeast 0.9%.
Screening C[C@@]12C(C[C@H](O)[C@@]34C[C@@H](CCC13)[C@@H](CO)C4=O)[C@](C)(C(=O)O)CC[C@@H]2O (stereo partly drawn) returned FMDV inh -22.1% and HCMV inh -8.4.
`Cc1ccc(CN2CCC(c3cc(-c4ccc(Cl)cc4)n[nH]3)CC2)cc1` gave HCV inh 12.6µM*, FMDV inh inconclusive, HCMV inh -98.7*, Lassa entry inh inconclusive, Marburg entry inh inconclusive and SARS PLpro yeast -0.3%.
Screening CCC(C)NC(=O)c1cccc(NC(=O)c2nsc3ccccc23)c1 (stereo not drawn) returned FMDV inh 18.3%, HCMV inh 68.6 and Lassa entry inh inconclusive.
CC(Oc1ccccc1)C(=O)Nc1ccccc1C(=O)OCc1cc(=O)n2nc(C(C)C)sc2n1 (stereo not drawn) was read as FMDV inh -28.1%, HCMV inh -35.5 and Lassa entry inh -2.1%[46.1 µM].
Screening COc1cccc(NC(=O)c2ccc3c(c2)CCCC3)c1 returned HCV inh 1.0%, FMDV inh -2.2%, HCMV inh 25.8 and SARS PLpro yeast -66.0%.
CCc1ccc(NC(=O)c2ccc3c(c2)C(=O)N(CCOC)C3Nc2ccc(CC)cc2)cc1 (stereo not drawn) was read as HCV inh -18.8%, FMDV inh 28.1%, HCMV inh -89.9*, Lassa entry inh 26.1%, Marburg entry inh -0.8% and SARS PLpro yeast 0.1%.
For Cc1nnc(NC(=O)C2CC(=O)N(Cc3ccccc3)C2)s1 (stereo not drawn) the results were HCV inh 3.4%, FMDV inh 1.0%, HCMV inh -3.7, Lassa entry inh -9.8%[46.1 µM], Marburg entry inh -1.1%[46.1 µM] and SARS PLpro yeast inconclusive.
`CCOC(=O)Cn1nnnc1C(C(C)C)N(Cc1cc2c(C)cc(C)cc2[nH]c1=O)C1CCCC1` (stereo not drawn) gave HCV inh 11.5%, FMDV inh inconclusive, HCMV inh -0.9, Lassa entry inh inconclusive, Marburg entry inh 8.91µM* and SARS PLpro yeast 5.8%.
`Cc1ccc(CN2CC(C(=O)Nc3ccc(C)c(S(=O)(=O)N4CCCCC4)c3)CC2=O)cc1` (stereo not drawn) gave HCV inh inconclusive, FMDV inh -10.8%, HCMV inh -66.1*, Lassa entry inh inconclusive and Marburg entry inh inconclusive.
Screening COc1ccc(NC(=O)c2cnc3sc(N4CCOCC4)nn3c2=O)c(OC)c1 returned FMDV inh -19.6%, HCMV inh 15.1 and Lassa entry inh 8.4%[46.1 µM].
Screening S=C1NC[C@H](Cc2cccc3ccccc23)N1CC1CCCCC1 returned HCV inh 2.82µM*, FMDV inh 0.0%, HCMV inh -23.8 and SARS PLpro yeast -0.7%.
For COc1ccc(OC(C)C(=O)N(C)Cc2nc(-c3ccc(OC)cc3)no2)cc1 (stereo not drawn) the results were HCV inh inconclusive, FMDV inh inconclusive, HCMV inh -64.5*, Lassa entry inh -24.4%, Marburg entry inh -11.2%[46.1 µM] and SARS PLpro yeast 2.1%.
`CCOc1ccc2[nH]c3c(N4CCN(C(=O)c5ccco5)CC4)ncnc3c2c1` gave HCV inh -25.0%, FMDV inh -20.0%, HCMV inh -31.2, Lassa entry inh inconclusive, Marburg entry inh inconclusive and SARS PLpro yeast 0.2%.
For O=C(O)c1cc([N+](=O)[O-])c(Sc2nc3ccccc3[nH]2)c([N+](=O)[O-])c1 the results were HCV inh 6.5%, FMDV inh -7.4%, HCMV inh 81.7 and SARS PLpro yeast 0.8%.
`CC(=O)N(C(C)=O)n1c(/C=C/c2ccc([N+](=O)[O-])cc2)nc2ccccc2c1=O` gave HCV inh -9.8%, FMDV inh inconclusive, HCMV inh -10.4, Marburg entry inh inconclusive and SARS PLpro yeast -9.5%.
Screening COc1ccc(CCNC(=O)CCn2c(=O)c3ccccc3n(Cc3ccccc3F)c2=O)cc1OC returned FMDV inh inconclusive, HCMV inh -0.9, Lassa entry inh -14.9%[46.1 µM] and Marburg entry inh -2.4%[46.1 µM].
For CC1=C(C(=O)Nc2cccc(C(F)(F)F)c2)C2(CCN(C(C)C)CC2)OC1=O the results were FMDV inh -17.7%, HCMV inh 1.6 and Lassa entry inh inconclusive.
Screening CCN(CC)C(=O)Cn1c(C)c(/C=C/c2cc[n+](C)cc2)c2ccccc21 returned HCV inh 12.4%, FMDV inh 4.7%, HCMV inh -3.0 and SARS PLpro yeast -1.1%.
For CC1CCC2(CC1)NC(=O)N(CC(=O)N1c3ccccc3CC1C)C2=O (stereo not drawn) the results were HCV inh 19.5%, FMDV inh -17.9%, HCMV inh -71.2*, Lassa entry inh -1.5%, Marburg entry inh 14.9% and SARS PLpro yeast 5.2%.
Screening Cc1cc(C)cc(NC(=O)CCN2C(=O)c3ccccc3Sc3ncccc32)c1 returned FMDV inh -5.0%, HCMV inh -60.5* and Lassa entry inh -1.8%[46.1 µM].

From PubChem
